# Where “and” joins values, the source holds several entries; their conditions need not be identical. Equal values may be shown once. Records with an inconclusive call do not appear. Where a call stands in place of a potency, no number is given. Calls of active or inactive are those of the source. Unless noted, calls follow the shape of the full dose curve. Residues, ends and D or L forms follow the SMILES beside them.
# Assays:
# [1] = molecular target: Glucocorticoid receptor (Homo sapiens) (UniProt P04150); test: qHTS assay for small molecule antagonists of glucocorticoid receptor signaling (AID 588533; active = well fitted inhibition curve with a large enough effect in the signal ratio, with a control signal flat, not every such curve was filed as active; the % refers to the signal ratio;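 also: cells stimulated with 2 nM dexamethasone as agonist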; also: potency is read from the fitted curve at half-maximal effect); settings: HeLa MMTV-bla, GRE beta-lactamase ratio, antagonist mode, 18 h; series mostly up to 76.8 µM
# Chain of Glucocorticoid receptor (Homo sapiens) (P04150 whole entry, looked up): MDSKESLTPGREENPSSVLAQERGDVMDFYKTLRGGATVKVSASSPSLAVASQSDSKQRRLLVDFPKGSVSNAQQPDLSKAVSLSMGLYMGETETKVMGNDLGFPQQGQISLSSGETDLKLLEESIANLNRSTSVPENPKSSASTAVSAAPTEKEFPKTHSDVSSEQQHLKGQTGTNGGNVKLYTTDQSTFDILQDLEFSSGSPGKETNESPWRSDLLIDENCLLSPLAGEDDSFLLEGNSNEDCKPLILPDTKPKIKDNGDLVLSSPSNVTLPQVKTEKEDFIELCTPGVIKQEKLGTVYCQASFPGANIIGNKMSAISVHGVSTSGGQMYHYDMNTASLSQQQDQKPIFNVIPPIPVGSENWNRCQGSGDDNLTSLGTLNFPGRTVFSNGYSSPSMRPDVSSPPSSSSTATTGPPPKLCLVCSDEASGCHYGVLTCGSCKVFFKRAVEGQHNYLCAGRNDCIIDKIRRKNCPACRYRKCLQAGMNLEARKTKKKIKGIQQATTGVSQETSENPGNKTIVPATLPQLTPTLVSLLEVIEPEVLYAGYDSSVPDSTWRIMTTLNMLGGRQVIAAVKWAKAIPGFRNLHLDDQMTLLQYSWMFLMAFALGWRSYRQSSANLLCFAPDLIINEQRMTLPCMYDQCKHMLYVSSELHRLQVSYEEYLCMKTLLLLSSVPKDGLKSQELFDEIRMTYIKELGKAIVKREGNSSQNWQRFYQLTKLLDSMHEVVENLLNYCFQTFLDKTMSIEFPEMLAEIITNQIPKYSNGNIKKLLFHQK
# Summary of the method: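 Antagonist-mode qHTS: compound titrations added to GRE-bla HeLa cells, then dexamethasone 2 nM final; 18 h, 37 C. CCF4 FRET fluorescence normalized to dexamethasone and DMSO; IC50 from Hill fit.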
# [2] = qHTS assay for small molecule antagonists of peroxisome proliferator-activated receptor delta signaling (AID 588535; active = well fitted inhibition curve with a large enough effect in the signal ratio, with a control signal flat, not every such curve was filed as active; the % refers to the signal ratio;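 as to max response: cells co-treated with a PPAR-delta agonist as stimulator during compound exposure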); settings: HEK293T PPARd-UAS-bla, beta-lactamase FRET ratio, 18 h; 460 nm channel
# Summary of the method: (§1)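 Reporter: UAS-bla under PPAR-delta response element, HEK293T host. Medium: 2% charcoal/dextran FBS. Dosing: titration, 18 hrs, 37 C. Detection: CCF4, 2 hrs RT, 405 ex/460 and 530 em.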
# [3] = molecular target: Peroxisome proliferator-activated receptor delta (Homo sapiens) (UniProt Q03181); test: as above; settings: HEK293T PPARd-UAS-bla, beta-lactamase FRET ratio, 18 h; series mostly up to 76.7 µM
# Chain of Peroxisome proliferator-activated receptor delta (Homo sapiens) (Q03181 whole entry, looked up): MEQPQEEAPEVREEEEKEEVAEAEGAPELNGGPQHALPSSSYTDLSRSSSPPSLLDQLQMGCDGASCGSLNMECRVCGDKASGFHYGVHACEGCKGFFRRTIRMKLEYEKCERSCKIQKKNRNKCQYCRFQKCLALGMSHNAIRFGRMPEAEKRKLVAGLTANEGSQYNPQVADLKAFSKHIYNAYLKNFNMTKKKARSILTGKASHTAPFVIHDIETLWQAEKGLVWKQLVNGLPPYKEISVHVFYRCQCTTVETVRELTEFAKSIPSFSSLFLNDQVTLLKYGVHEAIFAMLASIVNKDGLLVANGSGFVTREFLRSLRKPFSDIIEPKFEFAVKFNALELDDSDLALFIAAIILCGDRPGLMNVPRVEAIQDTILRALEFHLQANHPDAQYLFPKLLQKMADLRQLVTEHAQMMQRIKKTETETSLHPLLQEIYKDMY
# Summary of the method: as §1
# [4] = molecular target: Peroxisome proliferator-activated receptor gamma (Homo sapiens) (UniProt P37231); test: qHTS assay for small molecule agonists of peroxisome proliferator-activated receptor gamma signaling (AID 588536; active = well fitted curve in the direction sought with a large enough effect in the signal ratio, with a control signal flat, not every such curve was filed as active; the % refers to the signal ratio); settings: HEK293 PPARg-UAS-bla, beta-lactamase ratio, 16 h, percent of rosiglitazone response, DMSO as zero; series mostly up to 76.7 µM
# Chain of Peroxisome proliferator-activated receptor gamma (Homo sapiens) (P37231 whole entry, looked up): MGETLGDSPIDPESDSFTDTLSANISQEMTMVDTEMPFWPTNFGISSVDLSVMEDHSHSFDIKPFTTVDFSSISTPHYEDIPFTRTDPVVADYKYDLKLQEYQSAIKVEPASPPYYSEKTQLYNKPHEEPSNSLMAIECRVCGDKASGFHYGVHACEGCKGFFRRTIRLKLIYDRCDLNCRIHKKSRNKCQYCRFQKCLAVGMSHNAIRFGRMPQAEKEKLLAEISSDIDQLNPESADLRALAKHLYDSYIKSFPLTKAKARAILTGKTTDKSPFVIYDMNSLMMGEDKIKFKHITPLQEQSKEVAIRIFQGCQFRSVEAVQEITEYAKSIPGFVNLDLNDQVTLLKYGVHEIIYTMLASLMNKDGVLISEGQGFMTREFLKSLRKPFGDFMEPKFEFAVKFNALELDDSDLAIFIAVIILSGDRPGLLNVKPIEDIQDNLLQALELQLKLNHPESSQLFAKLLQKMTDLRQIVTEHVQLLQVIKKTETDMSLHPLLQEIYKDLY
# Summary of the method: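 Ratiometric blue/green fluorescence (405 nm excitation; 460 and 530 nm emission) from CCF4-loaded HEK293 reporter cells serves as signal. Exposure to test compounds lasts 16 h at 37 C in medium containing 1% charcoal/dextran-treated serum.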
# [5] = qHTS assay for small molecule agonists of retinoid X receptor alpha signaling (AID 588544); settings: HEK293T RXRa-UAS-bla, beta-lactamase reporter, 18 h; 530 nm emission; also: potency is read from the fitted curve at half-maximal effect
# [6] = molecular target: Retinoic acid receptor RXR-alpha (Homo sapiens) (UniProt P19793); test: as above; settings: HEK293T RXRa-UAS-bla, beta-lactamase reporter, 18 h; series mostly up to 76.7 µM
# Chain of Retinoic acid receptor RXR-alpha (Homo sapiens) (P19793 whole entry, looked up): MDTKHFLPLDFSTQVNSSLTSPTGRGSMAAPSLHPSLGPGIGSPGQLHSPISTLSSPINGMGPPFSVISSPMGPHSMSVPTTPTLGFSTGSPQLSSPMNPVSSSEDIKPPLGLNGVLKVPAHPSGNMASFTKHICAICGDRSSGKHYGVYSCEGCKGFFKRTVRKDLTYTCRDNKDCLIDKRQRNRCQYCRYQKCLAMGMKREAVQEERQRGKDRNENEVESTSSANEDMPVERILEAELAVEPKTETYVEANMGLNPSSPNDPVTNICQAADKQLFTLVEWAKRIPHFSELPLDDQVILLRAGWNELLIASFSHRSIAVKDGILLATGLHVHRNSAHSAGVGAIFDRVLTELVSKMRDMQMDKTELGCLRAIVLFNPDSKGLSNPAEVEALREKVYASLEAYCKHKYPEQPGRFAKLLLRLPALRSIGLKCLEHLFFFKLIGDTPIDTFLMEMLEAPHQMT
# [7] = molecular target: Peroxisome proliferator-activated receptor delta (Homo sapiens) (UniProt Q03181); test: qHTS assay for small molecule agonists of peroxisome proliferator-activated receptor delta signaling (AID 588534); settings: HEK293T PPARdelta-UAS-bla, beta-lactamase ratio, 18 h; series mostly up to 76.7 µM
# Summary of the method: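 Fluorescence from CCF4 substrate cleavage by beta-lactamase reporter, read 2 hrs at RT, measured agonist activity. Compounds were tested with 18 hrs exposure at 37 C. Concentration-response data fitted to Hill equation.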
# [8] = molecular target: Peroxisome proliferator-activated receptor gamma (Homo sapiens) (UniProt P37231); test: qHTS assay for small molecule antagonists of peroxisome proliferator-activated receptor gamma signaling (AID 588537; active = well fitted inhibition curve with a large enough effect in the signal ratio, with a control signal flat, not every such curve was filed as active; the % refers to the signal ratio;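 also: reporter cells co-stimulated with 50 nM rosiglitazone agonist during compound treatment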); settings: HEK293 PPARg-UAS-bla, beta-lactamase ratio, antagonist mode; series mostly up to 76.8 µM
# Summary of the method: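 We seeded GeneBLAzer HEK293 reporter cells at 3000 per well, allowed 6-6.5 h attachment at 37 C, then co-treated with test compound titrations and 50 nM rosiglitazone overnight (16 h). Inhibition was quantified from 460/530 nm emission ratios.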
# [9] = molecular target: Vitamin D3 receptor (Homo sapiens) (UniProt P11473); test: qHTS assay for small molecule antagonists of vitamin D receptor signaling (AID 588541); settings: HEK293T VDR-UAS-bla, beta-lactamase ratio, antagonist mode; series mostly up to 76.7 µM; also: potency is read from the fitted curve at half-maximal effect
# Chain of Vitamin D3 receptor (Homo sapiens) (P11473 whole entry, looked up): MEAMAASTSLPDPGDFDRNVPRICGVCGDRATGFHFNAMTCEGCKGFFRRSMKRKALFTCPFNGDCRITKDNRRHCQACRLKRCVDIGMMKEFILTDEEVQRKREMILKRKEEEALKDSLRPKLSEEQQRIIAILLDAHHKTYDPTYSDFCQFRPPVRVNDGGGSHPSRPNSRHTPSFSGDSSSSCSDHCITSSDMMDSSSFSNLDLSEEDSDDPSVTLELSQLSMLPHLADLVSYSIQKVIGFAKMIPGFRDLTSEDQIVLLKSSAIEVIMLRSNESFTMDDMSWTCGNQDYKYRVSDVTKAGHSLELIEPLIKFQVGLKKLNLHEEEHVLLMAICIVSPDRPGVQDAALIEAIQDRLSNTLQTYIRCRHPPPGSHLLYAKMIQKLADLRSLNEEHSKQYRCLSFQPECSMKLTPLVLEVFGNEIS
# Summary of the method: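 VDR-UAS-bla HEK293T cells (2000/well, 2% charcoal-stripped FBS) were treated with titrated compounds plus 1-alpha,25-dihydroxyvitamin D3 (50 nM or 3 nM final) for 16 h at 37 C. CCF4 beta-lactamase fluorescence was read; Hill fits gave IC50.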
# [10] = molecular target: Vitamin D3 receptor (Homo sapiens) (UniProt P11473); test: qHTS assay for small molecule agonists of vitamin D receptor signaling (AID 588543); settings: HEK293T VDR-UAS-bla, beta-lactamase ratio, 16 h; series mostly up to 76.8 µM
# Summary of the method: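 qHTS in agonist mode: compound titrations stimulate a VDR-driven β-lactamase reporter in HEK293T cells over 16 h at 37 °C. Response normalized to 50 nM 1α,25-dihydroxyvitamin D3 = 100%, DMSO = 0%; Hill fitting gives EC50 and maximal response.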
smiles,measurement,setting,value
NCCc1ccc(O)cc1,Potency,[1],inactive
same,max response,[2],-1.35%
same,outcome,[3],inactive
same,outcome,[4],inactive
same,max response,[5],-3.57%
same,Potency,[6],inactive
COc1cc(OC)c(C(=O)CCCN2CCCC2)c(OC)c1,outcome,[7],inactive
O=P1(N(CCCl)CCCl)NCCCO1 (stereo not given),Potency,[1],inactive
same,max response,[2],34.9% and 30.3%
same,outcome,[3],inactive
same,outcome,[4],inactive
same,outcome,[8],inactive
same,Potency,[9],inactive
same,outcome,[10],inactive
same,max response,[5],8.36% and -10.5%
same,Potency,[6],inactive
O=C(OOC(=O)c1ccccc1)c1ccccc1,outcome,[7],inactive
CCC(C)(C)c1ccc(O)cc1,Potency,[1],inactive
same,outcome,[4],inactive
same,outcome,[8],inactive
same,Potency,[9],inactive
same,outcome,[10],inactive
same,max response,[5],-12.7% and -6.48%
same,Potency,[6],inactive
CCCCCCCCCCCCCCCCO,outcome,[7],inactive
C[C@]1(O)CC[C@H]2[C@@H]3CCC4=CC(=O)CC[C@]4(C)[C@@]3(F)[C@@H](O)C[C@@]21C,Potency,[1],10 µM (active)
same,max response,[2],-0.651%
same,outcome,[3],inactive
same,outcome,[4],inactive
same,outcome,[8],inactive
same,max response,[5],3.94%
same,Potency,[6],inactive
COC(=O)C(c1ccccc1)C1CCCCN1 (stereo not given),Potency,[1],inactive
same,outcome,[4],inactive
same,outcome,[8],inactive
same,Potency,[9],inactive
same,outcome,[10],inactive
CCCC(C)(COC(N)=O)COC(N)=O,Potency,[1],inactive
same,outcome,[7],inactive
same,max response,[2],-25.1%
same,outcome,[3],inactive
same,outcome,[4],inactive
same,outcome,[8],inactive
same,Potency,[9],inactive
same,outcome,[10],inactive
COc1ccc(O)cc1,outcome,[7],inactive
COP(=S)(OC)SCN1C(=O)c2ccccc2C1=O,Potency,[1],inactive
same,outcome,[4],inactive
CC(C)(C)CC(C)(C)c1ccc(O)c(-n2nc3ccccc3n2)c1,outcome,[7],inactive
CC(=O)c1ccc(S(=O)(=O)NC(=O)NC2CCCCC2)cc1,outcome,[7],inactive
N[C@@H](Cc1cc(I)c(Oc2ccc(O)c(I)c2)c(I)c1)C(=O)O,outcome,[7],inactive
S=P(N1CC1)(N1CC1)N1CC1,outcome,[7],inactive
CC(C)NC(C)C,Potency,[1],inactive
same,outcome,[4],inactive
same,Potency,[9],inactive
same,outcome,[10],inactive
same,max response,[5],-5.82%
same,Potency,[6],inactive
COP(=S)(OC)Oc1cc(Cl)c(Cl)cc1Cl,Potency,[1],inactive
same,max response,[2],28.8%
same,outcome,[3],inactive
same,outcome,[4],inactive
same,outcome,[8],inactive
same,max response,[5],-2.58%
same,Potency,[6],inactive
CCOC(=O)CC(SP(=S)(OC)OC)C(=O)OCC (stereo not given),Potency,[1],inactive
same,max response,[2],0.513%
same,outcome,[3],inactive
same,outcome,[4],inactive
same,Potency,[9],inactive
same,outcome,[10],inactive
same,max response,[5],5.59%
same,Potency,[6],inactive
COC(=O)[C@H](Cc1ccccc1)NC(=O)[C@@H](N)CC(=O)O (H-Asp-Phe-OMe),outcome,[7],inactive
Nc1nc(N)nc(NC2CC2)n1,Potency,[1],inactive
same,max response,[2],47%
same,outcome,[3],inactive
same,max response,[5],-19.4%
same,Potency,[6],inactive
O=C1c2ccccc2C(=O)c2ccccc21,max response,[2],36.9%
same,outcome,[3],inactive
same,outcome,[4],inactive
same,outcome,[8],inactive
same,Potency,[9],inactive
same,outcome,[10],inactive
same,max response,[5],-19.1%
same,Potency,[6],35.5 µM (active)
Oc1ccc(Cl)cc1,outcome,[7],inactive
same,max response,[2],-18.6%
same,outcome,[3],inactive
same,outcome,[4],inactive
same,outcome,[8],inactive
same,Potency,[9],inactive
same,outcome,[10],inactive
same,max response,[5],-11.6%
same,Potency,[6],inactive
CCCCOC(=O)c1ccc(N)cc1,outcome,[7],inactive
CC(=O)N1CCN(c2ccc(OC[C@H]3CO[C@](Cn4ccnc4)(c4ccc(Cl)cc4Cl)O3)cc2)CC1,outcome,[7],inactive
same,Potency,[9],44.7 µM (active)
NCCNCCNCCNCCN,outcome,[7],inactive
CCc1cc(C(N)=S)ccn1,outcome,[7],inactive
O=C(Oc1ccccc1)c1ccccc1O,max response,[5],23.5%
same,Potency,[6],inactive
NC(=O)c1cnccn1,outcome,[7],inactive
Oc1ccccc1,max response,[5],-13.8% and -5.05%
same,Potency,[6],inactive
CCCCOC(=O)CC(CC(=O)OCCCC)(OC(C)=O)C(=O)OCCCC,outcome,[7],inactive
Cc1cc(O)cc(C)c1Cl,outcome,[7],inactive
COc1ccc2[nH]cc(CCNC(C)=O)c2c1,outcome,[7],inactive
CC1CC(OC(=O)c2ccccc2O)CC(C)(C)C1 (stereo not given),outcome,[7],inactive
O=C(O)c1cc(=O)[nH]c(=O)[nH]1,outcome,[7],inactive
NNC(=O)c1ccncc1,outcome,[7],inactive
O=C(c1ccccc1)c1ccccc1,outcome,[7],inactive
O=C(O)c1cc(O)c(O)c(O)c1,outcome,[7],inactive
O=c1[nH]c(=O)n([C@H]2C[C@H](O)[C@@H](CO)O2)cc1Br,outcome,[7],inactive
[N-]=[N+]=CC(=O)OC[C@H](N)C(=O)O,outcome,[7],inactive
same,max response,[2],46.8%
same,outcome,[3],inactive
same,Potency,[9],inactive
same,outcome,[10],inactive
same,max response,[5],-12%
same,Potency,[6],inactive
CC(=O)OCC(COC(C)=O)OC(C)=O,outcome,[7],inactive
O=C1c2ccccc2C(=O)C1C(=O)C(c1ccccc1)c1ccccc1,outcome,[8],inactive
same,max response,[5],-20.8%
same,Potency,[6],inactive
Nc1ccccc1C(=O)O,outcome,[4],inactive
same,outcome,[8],inactive
same,Potency,[9],inactive
same,outcome,[10],inactive
same,max response,[5],-3.98%
same,Potency,[6],inactive
COc1cc(C=O)ccc1O,outcome,[7],inactive
CCOP(=S)(OCC)Oc1ccc2c(C)c(Cl)c(=O)oc2c1,outcome,[4],inactive
same,outcome,[8],inactive
C[C@]12CCC(=O)C=C1CC[C@@H]1[C@@H]2CC[C@]2(C)C(=O)CC[C@@H]12,outcome,[7],inactive
same,outcome,[4],inactive
Cc1ncc(CO)c(CO)c1O,outcome,[7],inactive
NC(=O)N1c2ccccc2C=Cc2ccccc21,outcome,[7],inactive
CN1C[C@H](C(=O)N[C@]2(C)O[C@@]3(O)[C@@H]4CCCN4C(=O)[C@H](Cc4ccccc4)N3C2=O)C=C2c3cccc4[nH]cc(c34)C[C@H]21,outcome,[10],inactive
